# Source: PMC4336329 (PLoS ONE, 2015)
# In all, about 310,000 compounds went through this assay and about 2,200 (0.71%) showed an effect of 50% or more. The effect is printed as a negative number. Shown is part of a subset that was picked to be rich in strong results.
# Target: human ether-à-go-go-related gene (hERG) potassium channel (human, UniProt Q12809)
# Assay: primary screen, population patch clamp on CHO cells stably expressing hERG; higher = less effect of the substance
# human ether-à-go-go-related gene (hERG) potassium channel, sequence (Q12809 whole entry, looked up): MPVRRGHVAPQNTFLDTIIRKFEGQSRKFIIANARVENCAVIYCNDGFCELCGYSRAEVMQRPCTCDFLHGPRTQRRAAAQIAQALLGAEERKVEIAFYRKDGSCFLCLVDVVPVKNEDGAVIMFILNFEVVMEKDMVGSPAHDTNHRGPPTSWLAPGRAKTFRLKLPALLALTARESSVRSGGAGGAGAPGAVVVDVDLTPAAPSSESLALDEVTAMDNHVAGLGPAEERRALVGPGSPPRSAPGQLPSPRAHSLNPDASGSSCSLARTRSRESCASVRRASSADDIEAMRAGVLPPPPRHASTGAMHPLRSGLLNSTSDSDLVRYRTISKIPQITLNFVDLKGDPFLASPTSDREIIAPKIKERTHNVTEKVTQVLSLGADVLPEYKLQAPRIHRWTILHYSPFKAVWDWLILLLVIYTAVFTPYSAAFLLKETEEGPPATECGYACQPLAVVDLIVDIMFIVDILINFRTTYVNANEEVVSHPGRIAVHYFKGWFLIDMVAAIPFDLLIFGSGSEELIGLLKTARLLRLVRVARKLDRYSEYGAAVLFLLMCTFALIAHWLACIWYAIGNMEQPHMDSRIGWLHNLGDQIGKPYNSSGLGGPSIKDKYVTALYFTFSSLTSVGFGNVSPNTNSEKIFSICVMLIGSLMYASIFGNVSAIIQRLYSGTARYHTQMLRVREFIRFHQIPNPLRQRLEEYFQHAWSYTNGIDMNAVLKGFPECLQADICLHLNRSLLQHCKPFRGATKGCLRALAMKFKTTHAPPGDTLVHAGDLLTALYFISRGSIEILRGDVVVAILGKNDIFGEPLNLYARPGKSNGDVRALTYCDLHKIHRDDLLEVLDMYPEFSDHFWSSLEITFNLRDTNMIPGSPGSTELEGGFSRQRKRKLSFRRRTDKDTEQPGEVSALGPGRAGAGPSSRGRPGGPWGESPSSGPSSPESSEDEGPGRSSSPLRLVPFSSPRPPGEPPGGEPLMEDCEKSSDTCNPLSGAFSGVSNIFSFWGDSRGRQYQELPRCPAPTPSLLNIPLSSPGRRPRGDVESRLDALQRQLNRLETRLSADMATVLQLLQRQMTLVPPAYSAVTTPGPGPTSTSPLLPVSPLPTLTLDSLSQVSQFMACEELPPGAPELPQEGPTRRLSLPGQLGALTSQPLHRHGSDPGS
row,Compound,"hERG current change (%, negative = inhibition) at 1uM"
1,Cc1ccc(S(=O)(=O)N(CC(O)CN2C(=O)NC(C)(C)C2=O)c2ccccc2)cc1 (stereo not shown),-28.4%
2,CCC(C)(C(=O)NC1CCCCC1)N(CC1CCCO1)C(=O)c1ccccn1 (stereo not shown),-80.8%
3,O=C(Nc1cccc(F)c1)Nc1ccccn1,16%
4,OC(COC(c1ccccc1)c1ccccc1)CN1CCCCC1 (stereo not shown),-18.5%
5,CN1/C(=C\C=Nc2ccc3ccccc3c2)C(C)(C)c2ccccc21,-75.1%
6,NC(=O)C1(N2CCCCC2)CCN(CC(=O)Nc2cc(Cl)ccc2Cl)CC1,-55.3%
7,O=C(CSc1ccccc1)Nc1ccc2c(c1)OCCO2,8.08%
8,Cc1ccc(S(=O)(=O)CCC(=O)N2CCN(c3ccc([N+](=O)[O-])cc3)CC2)cc1,-49.9%
9,CCOC(=O)CSC1=NC(=O)/C(=C/c2ccc(Br)cc2)S1,9.71%
10,CC(C(=O)O)N1CCCCC1.Cl (stereo not shown),-4.62%
11,COc1ccc(C(=O)NC2CCCCC2)cc1OC1CCN(C(C)C)CC1,-30.9%
12,COc1ccc(N/C(N)=N/c2nc(C)cc(C)n2)c(OC)c1,-2.86%
13,O=C(CCN1CCN(S(=O)(=O)c2ccc(Cl)cc2)CC1)Nc1ccccc1F,4.11%
14,COc1ccc(C(=O)NC2CC2)cc1OC1CCN(Cc2ccc(F)cc2)CC1,-81.9%
15,CCC[C@H](CN[C@@H](CNC)[C@H](C)CC)NCCc1cc(C(F)(F)F)cc(C(F)(F)F)c1,0.0872%
16,O=C(Cc1ccc(NS(=O)(=O)c2cccc(C(F)(F)F)c2)cc1)NCCN1CCOCC1,5.88%
17,COc1ccc(CN2CCC(n3nccc3NC(=O)C3CCCC3)CC2)cc1,-47.4%
18,O=Cc1c(NCc2ccccc2)c2ccccc2[nH]c1=O,12.6%
19,COc1ccc(C(=O)c2coc3ccc(O)c(CN4CCOCC4)c23)cc1,1.63%
20,CCOC(=O)C1CCCN(C(=O)CC(c2ccccc2)c2ccccc2)C1 (stereo not shown),-2.54%

row,Compound,"hERG current change (%, negative = inhibition) at 1uM"
1,O=C(CN1CCN(C(=O)c2ccco2)CC1)NCc1ccc(Cl)cc1,-35.1%
2,C/C=C(/C)C(=O)OC1c2c(ccc3ccc(=O)oc23)OC(C)(C)C1OC(C)=O (stereo not shown),-36.9%
3,COc1ccc(CCNC(=O)Nc2ccc(F)cc2F)cc1OC,15.8%
4,CCCc1cc(=O)oc2c(C)c(OCC(=O)NCCCn3ccnc3)ccc12,-70%
5,Cc1ccc(CN2CC(C(=O)Nc3ccc(F)c([N+](=O)[O-])c3)CC2=O)cc1 (stereo not shown),-1.97%
6,O=C(N/C(=C\c1ccc([N+](=O)[O-])cc1)C(=O)N1CCCCC1)c1ccc(Br)o1,-53.4%
7,Cc1ccc(NC(=O)c2cc(N3C(=O)CCC3=O)ccc2N2CCOCC2)cc1,5.52%
8,C#CC[N+]1(CC#Cc2ccc(C)cc2)CCCCC1.[Br-],2.2%
9,COc1ccc(-c2noc(CCC(=O)NCCCN3CCC(Cc4ccccc4)CC3)n2)cc1,-84.9%
10,Cc1ccccc1N1C(=O)c2ccccc2NC1c1ccncc1 (stereo not shown),13%
11,Cc1ccc(NS(=O)(=O)c2ccc(C(=O)N3CCN(c4ncccn4)CC3)cc2)cc1,1.36%
12,Cc1ccc(C)c(CSC2=NCCN2S(=O)(=O)c2ccccc2)c1,7.31%
13,COC(=O)CNC(=O)CN1c2cccc3cccc(c23)S1(=O)=O,-12.4%
14,COc1cccc(C(=O)C2CCCN(Cc3cccn3-c3cccnc3)C2)c1 (stereo not shown),-6.89%
15,C/C(=N\O)c1ccc2c(c1)CC(C)O2 (stereo not shown),13.6%
16,O=C(CN1CCCC1)Nc1ccc(Cl)cc1C(=O)c1ccccc1.O=C(O)C(=O)O,0.588%
17,O=C(c1nn(Cc2ccccc2)c(=O)c2ccccc12)N1CCN(c2ccccn2)CC1,-14.5%
18,COc1ccc(N2CCN(c3cc(C)nc4ccc(OC)cc34)CC2)cc1,-31%
19,CCOC(=O)C1(CCc2ccccc2)CCN(Cc2ccc(O)cc2)CC1,-86.3%
20,O=C(Nc1cc(C(=O)N2CCCC2)ccc1N1CCCC1)c1ccccc1,-83.5%

row,Compound,"hERG current change (%, negative = inhibition) at 1uM"
1,O=C(NCCn1cccn1)c1ccc(OC2CCN(CCc3ccccc3)CC2)cc1,-1.71%
2,N#Cc1ccc(CSc2nnc(-c3cccnc3)n2-c2ccccc2)cc1,-26.5%
3,CCOC(=O)C(C)Oc1cccc2c(=O)n(CC(=O)N3CCCc4ccccc43)ccc12 (stereo not shown),15.8%
4,Cc1ncc(CN2CCCC(C(=O)c3sccc3C)C2)s1 (stereo not shown),12.5%
5,C/C(=N\N1CCN(c2ccc(Cl)cc2)CC1)c1cccs1,4.52%
6,C=CCn1c(SCC(=O)N2CCCC2=O)nc2sc(CC)cc2c1=O,-20%
7,Cc1ccc(C(=O)N/C(=C/c2ccco2)C(=O)NCCCn2ccnc2)cc1,-62.5%
8,N#Cc1ccc(C2=CC(=O)C[C@H](c3ccc(Cl)cc3)C2)cc1,-51.9%
9,O=c1nc(-c2ccccc2)cc(C(F)(F)F)[nH]1,21.3%
10,CC(C)N(CCn1c(SCC(=O)N2CC(=O)Nc3ccccc32)nc2ccccc2c1=O)C(C)C,-72.5%
11,O=C(Nc1cc(C(=O)N2CCCC2)ccc1N1CCCC1)C1CC1,-1.85%
12,O=C(CN1CCN(C(=O)c2ccco2)CC1)Nc1ccc(Br)cc1,10.5%
13,COc1ccc(NC(=O)CN2CCCCCC2)cc1OC,7.92%
14,CC(C)CCN1CCN(Cc2nc3ccccc3s2)CC1CCO (stereo not shown),-8.09%
15,O=S(=O)(c1ccccc1OC(F)(F)F)N1CCN(c2ccnc3cc(Cl)ccc23)CC1,9.89%
16,COc1cccc(N2CCc3c(C)nc4ccc(Cl)cc4c32)c1,-48.5%
17,COc1ccc(NC(=O)Nc2cc(C(=O)O)ccc2N2CC3CC(C2)c2cccc(=O)n2C3)c(OC)c1 (stereo not shown),5.08%
18,N#Cc1ccc(S(=O)(=O)NCC(=O)OCC(=O)NCCc2ccccc2)cc1,14.7%
